Measurements taken from paper PMC4336329 (PLoS ONE, 2015).
The whole screen tested about 310,000 compounds, of which about 14,000 (4.5%) showed an effect of 50% or more. The effect is printed as a negative number. Only a selection was taken, and strong results are over-represented in it overall.

biological target: human ether-à-go-go-related gene (hERG) potassium channel (human, UniProt Q12809); test: primary screen, population patch clamp on CHO cells stably expressing hERG; higher = less effect of the substance
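Also: peak tail current of the secondary pulse compared with the same well before compound.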

Sequence of human ether-à-go-go-related gene (hERG) potassium channel (Q12809 whole entry, looked up): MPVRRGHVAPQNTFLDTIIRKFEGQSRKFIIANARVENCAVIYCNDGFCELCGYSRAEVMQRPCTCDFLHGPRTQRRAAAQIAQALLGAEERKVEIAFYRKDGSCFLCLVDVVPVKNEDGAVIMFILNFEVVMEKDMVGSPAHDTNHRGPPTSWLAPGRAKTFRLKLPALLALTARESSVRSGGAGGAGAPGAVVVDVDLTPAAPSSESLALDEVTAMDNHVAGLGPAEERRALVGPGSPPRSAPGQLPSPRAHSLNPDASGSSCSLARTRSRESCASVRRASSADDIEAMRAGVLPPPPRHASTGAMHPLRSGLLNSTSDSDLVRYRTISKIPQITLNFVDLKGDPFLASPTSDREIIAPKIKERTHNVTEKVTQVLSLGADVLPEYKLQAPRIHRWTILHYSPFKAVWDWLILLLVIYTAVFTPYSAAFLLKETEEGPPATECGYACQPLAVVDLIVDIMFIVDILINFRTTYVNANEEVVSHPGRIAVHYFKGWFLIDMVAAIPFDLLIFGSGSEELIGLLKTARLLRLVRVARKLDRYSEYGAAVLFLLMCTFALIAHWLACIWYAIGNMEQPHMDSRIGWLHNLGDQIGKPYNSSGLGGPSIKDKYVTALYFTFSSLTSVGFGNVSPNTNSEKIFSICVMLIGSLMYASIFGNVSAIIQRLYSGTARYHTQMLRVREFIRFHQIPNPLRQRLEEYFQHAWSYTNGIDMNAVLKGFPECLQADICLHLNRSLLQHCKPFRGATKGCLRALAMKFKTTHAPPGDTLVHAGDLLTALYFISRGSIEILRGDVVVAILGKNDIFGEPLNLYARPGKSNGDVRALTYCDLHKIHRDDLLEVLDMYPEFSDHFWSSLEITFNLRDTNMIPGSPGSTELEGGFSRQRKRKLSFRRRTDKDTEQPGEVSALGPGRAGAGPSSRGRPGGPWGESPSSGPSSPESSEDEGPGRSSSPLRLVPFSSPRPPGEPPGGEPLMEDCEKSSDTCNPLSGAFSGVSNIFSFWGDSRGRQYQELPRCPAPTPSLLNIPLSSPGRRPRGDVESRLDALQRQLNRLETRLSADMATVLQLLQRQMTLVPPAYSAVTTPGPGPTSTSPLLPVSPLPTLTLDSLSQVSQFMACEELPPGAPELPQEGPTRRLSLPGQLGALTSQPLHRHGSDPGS

Point of comparison: `COc1cccc(CNC23CC4CC(CC(C4)C2)C3)c1OCc1ccccc1.Cl`, “hERG current change (%, negative = inhibition) at 10uM” value -50%. Against it:
- CCC(CC)c1nnc(NC(=O)c2cccnc2SC)s1 — higher, 15.4%
- C/C=C/c1ccc(OCCCCN2C(=O)NC(C)(C)C2=O)c(OC)c1 — higher, -7.09%
- COc1ccccc1C(O)(C(=O)NN(C)c1ccccc1)c1ccccc1OC — higher, 9.03%
- Cc1cccc(OCCCCc2c(C)n[nH]c2C)c1C — higher, 9.64%
- CCc1ccc(/C=C2\Oc3cc(OS(C)(=O)=O)ccc3C2=O)cc1 — higher, 11.8%
- O=S(=O)(NC1=NCCC1)c1cccc(NS(=O)(=O)c2ccc(OC(F)(F)F)cc2)c1 — higher, 1.71%
- CN1CCN(CCNC(=O)Nc2ccccc2C(F)(F)F)CC1 — higher, 3.26%
- CC1(C)C2CCC1(C)C(OC(=O)C[n+]1ccccc1N)C2.[Br-] (stereo not shown) — higher, -35.3%
- CCOC(=O)C1CCN(c2cc3c(cc2NC(=O)c2cc(OC)ccc2Br)n(C)c(=O)n3C)CC1 — higher, 0.12%
- COCCNc1c([N+](=O)[O-])c(=O)n(-c2ccccc2)c2ccccc12 — higher, -25.2%
- O=C(c1ccccc1Oc1ccc(C(F)(F)F)cc1[N+](=O)[O-])N1CCOCC1 — higher, 1.22%
- COC(=O)CN1C(=O)C(O)(CC(=O)c2cccc(Br)c2)c2ccccc21 (stereo not shown) — higher, -11.7%
- CN(Cc1ccccn1)Cc1nc(COc2ccccc2)no1 — higher, -2.85%
- COc1cccc(CNCc2cccnc2)c1OCc1ccccc1.Cl — higher, 19.3%
- c1ccc(COc2ccccc2CNC2CCCC2)cc1 — higher, -39.7%
- COc1cc(CNC23CC4CC(CC(C4)C2)C3)ccc1OCc1ccccc1.Cl — lower, -64%
- COc1cccc(CNCCO)c1OCc1ccccc1.Cl — higher, -1.31%
- Cl.c1ccc(COc2ccccc2CNC23CC4CC(CC(C4)C2)C3)cc1 — lower, -83.6%
- CNCc1ccc(OCc2ccccc2)c(OC)c1 — higher, 0.71%
- COc1cc(CNC(=O)C2CC2)ccc1OCc1ccccc1 — higher, -11.8%
- CCNCc1ccccc1OCc1ccccc1.Cl — higher, -3.77%
- COc1cc(NC(=O)CS(=O)(=O)c2ccccc2)cc(OC)c1OC — higher, 11.3%
- Cc1cccc(NC(=O)Nc2cccc(Oc3c(F)c(F)c(F)c(F)c3F)c2)c1 — higher, 8.83%
- N#C/C(=C/c1ccc(Br)s1)C(=O)NCCc1c[nH]c2ccccc12 — higher, 18.8%
